Drawing on PubChem BioAssay AID1879 (The Scripps Research Institute Molecular Screening Center, 2009), this text covers inhibition for 19 compounds.

The list shows a part of the results. A number with no mark means an inactive call. The source made the active and inactive calls. Rule as the data show it: active = inhibition above about 13%; inactive = the rest.

The test has as its system SARS coronavirus 3C-like protease (3CLpro). Kind of test: SARS 3CLpro inhibition, confirmation assay, retest, confirmation, biochemical (AID 1879). Conditions: QFRET protease activity assay, at 6 µM, hits give high values.
Regarding `Cc1cccc2c1N(CCOc1ccccc1)C(=O)C2=O`, the inhibition (as a rule, the relative decrease from the control value, in per cent) was 19.1% (active).

For the compound `O=C(O)c1ccc(NC(=O)c2cn(-c3ccccc3)nc2-c2ccc(Cl)cc2)cc1`, the inhibition was 6.65%.

`Cc1ccc(OCC(=O)Nc2ccc(C(=O)O)cc2NC(=O)COc2ccc(C)c(C)c2)cc1C`: the inhibition was 8.89%.

Regarding `CC(C)c1ccc(N(C(=O)c2ccco2)C(C(=O)NC2CCCC2)c2cccnc2)cc1` (centres undefined), the inhibition was 47.8% (active).

On to `CCCCNC(=O)N(O)C1N(/N=C/c2ccc(N(C)C)cc2)C(=S)SC1(C)C` (centres undefined), for which the inhibition was -0.44%.

For `CC(=O)c1cc(-c2ccccc2)[nH]c1N1CCCC1`, the inhibition is 22.5% (active).

Consider `COC(=O)COc1cccc2c(=O)n(CC(=O)NCc3ccccc3)ccc12`, for which the inhibition is 5.39%.

For `CN1CCN(CC(=O)Nc2cccc([N+](=O)[O-])c2)CC1`, the inhibition was 1.01%.

With `CCC(C)(C)NC(=O)C(c1ccc(O)cc1)N(C(=O)Cn1nnc2ccccc21)c1ccc(NC(C)=O)cc1` (centres undefined), the inhibition is 25.6% (active).

On to `O=C(NCc1ccccc1)c1ccc(S(=O)(=O)Nc2cccc(C(F)(F)F)c2)cc1`, for which the inhibition was 7.75%.

As for `O=C(c1cc(=O)c2ccccc2o1)N1CCN(c2ccccc2)CC1`, the inhibition was 12.2%.

With `Cc1cccc(C(=O)Nc2nnc(Cc3c[nH]c4ccccc34)s2)c1`, the inhibition is 5.81%.

Regarding `O=C1C(=O)N(CC2COc3ccccc3O2)c2ccccc21` (centres undefined), the inhibition was 23.1% (active).

In the case of `COc1ccccc1N(C(=O)Cn1nnc2ccccc21)C(C(=O)NCc1ccco1)c1ccc(C)o1` (centres undefined), the inhibition was 26.2% (active).

Take `Cc1ccc(C(=O)NCCN2CCOCC2)cc1C`: the inhibition is 0.81%.

In the case of `O=Cc1cn(Cc2ccccc2)nc1-c1cccnc1`, the inhibition is 47.9% (active).

In the case of `C[C@@]12C(=O)N(c3cccc(Br)c3)C(=O)N1[C@H](c1ccc(Cl)cc1)[C@@H]1C(=O)N(C3CCCCC3)C(=O)[C@@H]12`, the inhibition was 15.9% (active).

On to `COC(=O)c1cc(NC(=O)Cc2ccccc2[N+](=O)[O-])ccc1Cl`, for which the inhibition was 15% (active).

`C=C(C)COc1ccc(-c2n[nH]c(C)c2-c2ccccc2)c(O)c1`: the inhibition was 5.95%.
